Compound activity from PubChem BioAssay.
VACV mCherry inh: qHTS for Stage-Specific Inhibitors of Vaccinia Orthopoxvirus: mCherry Reporter Primary qHTS | Vaccinia virus mCherry reporter infection, fluorescence | Potency, µM (doses to about 36.5 µM), most hits filed as inhibitors | hit rate 0.63% among 310,000 | AID 720579, 2013; calls by dose curve; tested in A549 cells; note: nearly all actives have a fitted effect of over 35% in size
Vaccinia Venus: qHTS for Stage-Specific Inhibitors of Vaccinia Orthopoxvirus: Venus Reporter Primary qHTS; Potency, µM (doses to about 36.5 µM), actives largely listed as inhibitors; Vaccinia virus Venus reporter expression, fluorescence; hit rate 0.46% among 330,000; calls by dose curve; tested in A549 cells; note: nearly all actives have a fitted effect of over 30% in size
FMDV antiviral: High Throughput Screening for Foot and Mouth Disease Virus Antivirals. Potency, µM (top dose mostly 57.9 µM), hits mostly inhibitors. FMDV antiviral cell-based qHTS. hit rate 1.2% among 410,000. AID 1159524, 2015; calls by dose curve; tested in HEK293T cells; note: read-out not given here; nearly all actives have a fitted effect of over 45% in size
HCV inhibitor: qHTS Assay for Inhibitors of Hepatitis C Virus (HCV). Potency, µM (top dose mostly 41.8 µM), actives largely listed as inhibitors. hit rate 3.4% among 340,000. Huh7.5.1 HCVcc-Cre infection, luciferase reporter, 44 h; active = well fitted inhibition curve with a large enough effect; inconclusive = small, poorly fitted or top-dose-only effect, or another doubt; inactive = no such curve, though single readings can be large or run the other way
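Cells seeded at 1,000/well and cultured 4 h, then compounds added followed by HCVcc-Cre virus (~0.5 moi). After 44 h further culture, luciferase substrate was added, plates held 15 min at room temperature, and luminescence read for 15 sec.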
HCMV inh: qHTS Assay for inhibitors of the human cytomegalovirus (HCMV); HFF cells, HCMV-luciferase reporter, 72 h; hits give low values; hit rate 4.5% among 410,000; AID 1259415, 2018; activity change, negative = inhibition, % at 57.5 µM; in the data active = activity change below about -60%; inconclusive = no clear call, values can overlap the other calls; inactive = above about -39%
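HFF cells seeded 16 h at 37C, treated with compounds, infected with luciferase-reporter HCMV at MOI 1 PFU/cell; luciferase read at 72 h post infection, normalized to buffer-only and Salinomycin controls.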
Each line names hits and unclear results; the compound was inactive in the other large screens. An excerpt weighted towards active compounds, which were near 7.3% of everything screened.

CC(C)(C)OC(=O)N1CCC(c2c(C(=O)N3CCCCC3)cnn2-c2ccc(Cl)cc2)CC1	none (no result: HCV inhibitor)
CN1CCc2cccc3c2[C@H]1Cc1ccc(O)c(O)c1-3	FMDV antiviral inconclusive, HCV inhibitor inconclusive, HCMV inh -66.3
CCOC(=O)c1c(C)oc2nc(C)nc(N3CCN(c4cccc(C(F)(F)F)c4)CC3)c12	FMDV antiviral inconclusive, HCMV inh -64 (no result: HCV inhibitor)
O=C(CSc1nc2ncccc2[nH]1)c1cccc([N+](=O)[O-])c1	VACV mCherry inh inconclusive, HCV inhibitor inconclusive, HCMV inh -66
CC1(O)C(=O)C2(C)C=CC1C1C(=O)N(c3ccccc3)C(=O)C12 (stereo unspecified)	none (no result: VACV mCherry inh, Vaccinia Venus, FMDV antiviral, HCV inhibitor)
COc1ccc(N2CCN(C(=O)c3cc(NC(C)=O)c4c(c3)ncn4CCc3ccccn3)CC2)cc1	none (no result: HCV inhibitor, HCMV inh)
CC1CCN(C(=O)c2ccc([N+](=O)[O-])o2)CC1	HCV inhibitor inconclusive
CC1OC(O[C@H]2C[C@@H](O)[C@]3(CO)[C@H]4[C@H](O)C[C@]5(C)[C@@H](C6=CC(=O)OC6)CC[C@]5(O)[C@@H]4CC[C@]3(O)C2)C(O)C(O)C1O (stereo partly specified)	VACV mCherry inh inconclusive, Vaccinia Venus 0.0035µM (no result: FMDV antiviral, HCV inhibitor, HCMV inh)
Cc1ccc(C)c(Cn2c3ccccc3c3cnn(CC(=O)NC(C)CCc4ccccc4)c(=O)c32)c1 (stereo unspecified)	none (no result: HCV inhibitor)
Cc1c(Cl)cccc1NC(=O)CSc1ncccc1C(=O)Oc1ccccc1Cl	none (no result: HCV inhibitor)
C[C@@H]1O[C@@H](O[C@H]2C[C@@H](O)[C@]3(CO)[C@@H]4C(CC[C@]3(O)C2)[C@@]2(O)CC[C@H](C3COC(=O)C3)[C@@]2(C)C[C@H]4O)[C@H](O)[C@H](O)[C@H]1O (stereo partly specified)	VACV mCherry inh inconclusive, Vaccinia Venus 1.78µM, FMDV antiviral inconclusive, HCV inhibitor inconclusive, HCMV inh -99.2
COc1ccc(Nc2ncc3c(n2)CC(c2ccccc2)CC3=O)cc1 (stereo unspecified)	HCV inhibitor inconclusive (no result: VACV mCherry inh, Vaccinia Venus)
Cc1ccc(OCC(=O)NCC2(N3CCOCC3)CCCCC2)cc1C	HCMV inh -60.3 (no result: HCV inhibitor)
COc1cc2ncc3c(-c4ccccc4)nn(CC(=O)NC4CCCCC4)c3c2cc1OC	none (no result: HCV inhibitor)
COc1ccc(OC)c(-c2cc(C(=O)Nc3cc(C)n(Cc4ccc(Cl)cc4)n3)no2)c1	FMDV antiviral 22.4µM, HCV inhibitor 11.2µM (no result: VACV mCherry inh, Vaccinia Venus)
C1CCCCCC(NCCN2CCNCC2)CCCCC1	HCV inhibitor 1.3µM
C#CCN1C(=O)C(O)(CC(=O)c2ccc(OC)c(OC)c2)c2cc(Br)ccc21 (stereo unspecified)	HCMV inh -62.0 (no result: HCV inhibitor)
COc1ccc2cc1Oc1ccc(cc1)C[C@H]1c3cc(c(OC)cc3CCN1C)Oc1c(OC)c(OC)cc3c1[C@@H](C2)N(C)CC3	HCV inhibitor inconclusive, HCMV inh -66.5
CC(=O)C1=C(C)NC(SCC(=O)c2ccc(Cl)cc2Cl)=C(C#N)C1c1ccco1 (stereo unspecified)	HCV inhibitor 2.5µM, HCMV inh -68 (no result: FMDV antiviral)
CN(C)c1cccc(Nc2cc3[nH]c(-c4cccc(F)c4)cc3cn2)c1	none (no result: VACV mCherry inh, Vaccinia Venus, FMDV antiviral, HCV inhibitor)
Cc1ccc(Cn2c(CNS(=O)(=O)c3cccc([N+](=O)[O-])c3)nc3cccnc32)cc1	none (no result: HCV inhibitor)
CCOC(=O)/C(=N\Nc1ccc(OC)cc1)c1csc(Nc2ccccc2)n1	HCV inhibitor 1µM (no result: FMDV antiviral)
CCSc1nc(-c2ccc(Cl)cc2)nc2c1Cc1c(CO)cnc(C)c1O2	none (no result: HCV inhibitor)
COC(=O)c1ccc2nc(C)cc(Nc3cccc(Cl)c3C)c2c1	FMDV antiviral inconclusive (no result: HCV inhibitor)
Cc1ccc(NC(=O)NCc2ccc3[nH]c(C)cc3c2)cc1	HCV inhibitor inconclusive, HCMV inh -84
CC(C)CCn1c(N2CCCC2)nc2c1c(=O)[nH]c(=O)n2C	none (no result: VACV mCherry inh, Vaccinia Venus)
O=C(Nc1ccc(Oc2cccc(C(F)(F)F)c2)nc1)c1ccccc1	FMDV antiviral inconclusive, HCV inhibitor inconclusive
Cc1ccc2oc(-c3cc(NC(=O)c4ccc5c(c4)OCCO5)cc(C)c3O)nc2c1	none (no result: HCV inhibitor)
COc1ccc(C(=O)c2cn(Cc3ccc(F)cc3)c3c(F)cc(F)cc3c2=O)cc1	none (no result: HCV inhibitor)
O=C(Cn1cnc2ccccc21)Nc1ccc(SC(F)F)cc1	FMDV antiviral inconclusive, HCV inhibitor 8.9µM
[O-]/C(=C(\C(=S)Nc1ccc(Cl)cc1)[n+]1ccccc1)c1ccc(OC(F)F)cc1	HCV inhibitor 11.2µM, HCMV inh inconclusive (no result: VACV mCherry inh, Vaccinia Venus)
CNC(=O)N(O)C1N(/N=C/c2cc(Br)ccc2O)C(=S)SC1(C)C (stereo unspecified)	HCV inhibitor 11µM
O=[N+]([O-])c1ccccc1-c1cc(-c2ccccc2)on1	none (no result: VACV mCherry inh, Vaccinia Venus, FMDV antiviral, HCV inhibitor)
O=C(Cn1c2ncccc2c(=O)n1-c1ccccc1)Nc1cccc(C(F)(F)F)c1	none (no result: HCV inhibitor)
Cc1ccccc1NC(=S)N(Cc1ccccn1)Cc1ccccc1Cl	HCMV inh inconclusive
Cc1ncc(COC(=O)C(C)C)c2cc(C(=O)Nc3ccccc3C(F)(F)F)c(=O)oc12	none (no result: HCV inhibitor)
CC(C)C(C(=O)NC1CCCCC1)N1C(=O)C(=O)c2ccccc21 (stereo unspecified)	none (no result: VACV mCherry inh, Vaccinia Venus, FMDV antiviral, HCV inhibitor)
O=C(CN1CCN(S(=O)(=O)N2CCOCC2)CC1)Nc1cc(Cl)ccc1Cl	FMDV antiviral 28µM, HCV inhibitor inconclusive
CC(C)(C)C(=O)Nc1cccc(C(=O)OCc2cc(=O)n3nc(C4CC4)sc3n2)c1	FMDV antiviral inconclusive (no result: HCV inhibitor)
Cc1ccc(CNC(=O)CN2C(=O)CCn3nc(-c4ccccc4)cc32)cc1	none (no result: HCV inhibitor)
CCOc1ccc(NC(=O)CC2CC(C)(C)OC2=O)cc1 (stereo unspecified)	none
C[C@]12c3[nH]c4ccc(Cl)cc4c3CCN1C(=O)[C@@H](CC(=O)NCCCn1ccnc1)C[C@@H]2C(=O)N1CCCCC1	HCV inhibitor inconclusive
CCN(CC)c1ccc(-c2nnc(SCC(=O)N(CCOC)c3c(N)n(CC(C)C)c(=O)[nH]c3=O)o2)cc1	VACV mCherry inh 8.91µM, Vaccinia Venus inconclusive
CCN(CC)c1ccc(C2Nc3ccccc3-c3cc(C)nn32)cc1 (stereo unspecified)	none (no result: HCV inhibitor)
Cc1nc([N+](=O)[O-])c(Br)n1CC(=O)c1ccc(Cl)cc1	Vaccinia Venus inconclusive, HCV inhibitor 10µM (no result: VACV mCherry inh)
CC(=O)Oc1ccc(C23c4ccccc4C2(OC(C)=O)c2cc(OC(C)=O)ccc23)cc1 (stereo unspecified)	FMDV antiviral inconclusive, HCV inhibitor 11.2µM, HCMV inh -70.0
Cc1sc(NC(=O)CSC2=NCCS2)nc1-c1ccccc1	FMDV antiviral inconclusive, HCV inhibitor inconclusive
COc1ccc(S(=O)(=O)N2CCOC2CNC(=O)C(=O)NCCc2c[nH]c3ccccc23)cc1 (stereo unspecified)	FMDV antiviral 22µM, HCV inhibitor inconclusive
O=C1CN(C(=O)COc2ccc(Cl)cc2Cl)C(c2ccc(F)cc2)c2cc(F)ccc2N1 (stereo unspecified)	none (no result: HCV inhibitor)
CC1CCN(c2ccc(NC(=O)c3ccc([N+](=O)[O-])o3)cc2)CC1	VACV mCherry inh 11µM, Vaccinia Venus 10µM, HCV inhibitor inconclusive, HCMV inh -98
CC(NC(=O)CCc1nnc(-c2ccc(-c3ccccc3)cc2)o1)c1nc2ccccc2[nH]1 (stereo unspecified)	FMDV antiviral inconclusive, HCMV inh -68.4
Cc1ccc(N(Cc2cccs2)C(=O)c2ccc(OC(C)C)cc2)cc1	none (no result: HCV inhibitor)
O=C(O)c1cc(N(Cc2ccccc2O)Cc2cc(O)ccc2O)ccc1O	none (no result: HCV inhibitor, HCMV inh)
CCOc1ccc(NC(=O)CN2C(=O)C(c3ccccc3)=NC23CCC(C)CC3)cc1 (stereo unspecified)	none (no result: HCV inhibitor)
c1ccc(CN2CCN(c3ncnc4c3[nH]c3ccccc34)CC2)cc1	VACV mCherry inh 7.08µM, Vaccinia Venus inconclusive, FMDV antiviral 10µM, HCV inhibitor 11.2µM, HCMV inh -105.6
Cc1cccc(C)c1NC(=O)c1nc(S(=O)(=O)Cc2ccccc2)ncc1Cl	FMDV antiviral 28µM, HCV inhibitor inconclusive, HCMV inh -100
